The list is not random: actives were taken first. Their share in the collection is about 5.7%.
D3 antag – antagonists of human D3 dopamine receptor | D3R cells, DiscoveRx beta-arrestin luminescence, antagonist mode; stronger effect = lower value | max response, negative = inhibition, % | P35462 | actives 2.5% (n = 360,000); in the data active = max response below about -50%; inconclusive = no clear call, values can overlap the other calls; also: % is scaled to controls: 0 for no effect and ±100 for the full control effect
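Cells plated overnight at 1500 cells/well, then exposed to library compounds with dopamine controls for 90 minutes at 37 degrees C. DiscoveRx reagent added for 30–60 minutes at room temperature; luminescence read, quantitative HTS format.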
GLP1R inv ag – inverse agonists of human GLP-1 receptor; Potency, µM (titrated, usually from 38.3 µM), for inactives: at the highest dose activity change, negative = inhibition, hits mostly inhibitors; actives 1.6% (n = 410,000); AID 624417; HEK293 GLP-1R CRE-luciferase, luminescence, 24 h; GLP-1R form is constitutively active; P43220; also: potency is read from the fitted curve at half-maximal effect; % is scaled to controls: 0 for no effect and ±100 for the full control effect; nearly all actives have a fitted effect of over 55% in size
Target sequence (P43220 whole entry, looked up): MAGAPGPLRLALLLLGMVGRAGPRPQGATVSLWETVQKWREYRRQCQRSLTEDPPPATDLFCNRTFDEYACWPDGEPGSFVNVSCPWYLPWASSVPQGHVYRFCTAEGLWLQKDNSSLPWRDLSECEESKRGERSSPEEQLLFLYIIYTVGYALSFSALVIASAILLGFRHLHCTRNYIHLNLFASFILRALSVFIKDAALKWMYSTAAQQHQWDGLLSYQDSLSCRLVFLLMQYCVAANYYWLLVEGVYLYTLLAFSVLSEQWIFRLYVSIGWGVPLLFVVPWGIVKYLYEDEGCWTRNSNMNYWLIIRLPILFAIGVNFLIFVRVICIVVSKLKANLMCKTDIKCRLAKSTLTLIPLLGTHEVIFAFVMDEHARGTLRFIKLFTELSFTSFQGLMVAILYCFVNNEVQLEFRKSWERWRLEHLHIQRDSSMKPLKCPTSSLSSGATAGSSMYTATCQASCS
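Using stably transfected HEK293 (constitutively active GLP-1R, cAMP-luciferase reporter), compounds were incubated 24 hr and luciferase measured by luminescence.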
ClpP mod – qHTS Assay for Activators of ClpP; actives 1.9% (n = 340,000); purified B. subtilis ClpP, FRET peptide cleavage, 20 min; Potency, µM (titrated, usually from 57.5 µM), inactives show at the top dose activity change, negative = active; active = well fitted falling curve with a large enough effect; inconclusive = small, poorly fitted or top-dose-only effect; inactive = no such curve, though single readings can be large or run the other way; also: potency is read from the fitted curve at half-maximal effect; the source files actives as falling curves though it sought activators and does not explain the sign; nearly all actives have a fitted effect of over 65% in size
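Purified B. subtilis ClpP, 10 microg/mL final in Tris/HCl pH8 with KCl, BSA, glycerol and Tween-20, cleaved an Abz/nitrotyrosine-quenched decapeptide. Fluorescence (ex 320, em 430) was read at 0 and 20 min at room temperature. Delta was normalized to 5.8 microM ADEP and DMSO/no-enzyme controls.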
DRD3 agonist – D3 dopamine receptor (human) agonism; P35462; D3R DiscoveRx beta-arrestin cells, luminescence, 90 min; max activation, %; actives 0.58% (n = 410,000); in the data active = max activation above about 30%; also: 0% is about no effect
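Cells at 1500/well, incubated overnight, then treated with pinned compounds (dopamine as control) for 90 min at 37 degrees C. DiscoveRx reagent added for 30 - 60 minutes at room temperature; luminescence read.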
GLP1R ag – activates the human GLP-1 receptor | P43220 | HEK293 GLP-1R CRE-luciferase, luminescence, 4-6 h; cells express a hypersensitive GLP-1R form | Potency, µM (top dose mostly 45.6 µM), for the others: at the top dose activation, usual class: activators | actives 0.007% (n = 380,000); also: potency is read from the fitted curve at half-maximal effect; % of control where 0% means no effect
GLP1R cytotox – cytotoxicity counter-screen for GLP-1 receptor inverse agonists | AID 624418 | Potency, µM (titrated, usually from 38.3 µM), without a hit: top-dose activity change, negative = inhibition, hits mostly inhibitors | actives 0.13% (n = 410,000) | HEK293 cAMP-luciferase reporter cells, luminescence, 24 h;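 also: loss of luciferase light is scored as toxicity; potency is read from the fitted curve at half-maximal effect; % is scaled to controls: 0 for no effect and ±100 for the full control effect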
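To flag toxic compounds, the library was rerun on cells for 24 hr at 37 deg C and 5% CO2. Viability-linked luminescence was captured 12 min after adding luciferase detection reagent.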
Numbers without * were called inactive. Unless noted, calls follow the shape of the dose curve; as a rule, active = well fitted curve in the direction sought with a large enough effect; inconclusive = small, poorly fitted or top-dose-only effect, or another doubt; inactive = no such curve, though single readings can be large; an effect the other way counts as inactive or inconclusive.

COc1ccc2nc3oc(C(=O)N4CCC(C(N)=O)CC4)cc3cc2c1 was read as D3 antag -11, GLP1R inv ag 21%, ClpP mod 28µM*, DRD3 agonist 4, GLP1R ag 2% and GLP1R cytotox 16%.
`COCc1cc(C)nc(N2CCN(c3ccccc3)CC2)c1C#N` gave D3 antag 20, GLP1R inv ag 5%, ClpP mod -10%, DRD3 agonist 3, GLP1R ag 4% and GLP1R cytotox -5%.
For CCCCOc1ccc(C2c3c(oc4ccc(C)cc4c3=O)C(=O)N2CCCN(C)C)cc1OCC (configuration not stated) the results were GLP1R inv ag -5%, ClpP mod 1%, DRD3 agonist -21 and GLP1R cytotox 0%.
CC(C)NC(=O)Cn1nc(N2CCN(c3ccccc3)CC2)ccc1=O was read as GLP1R inv ag -2%, ClpP mod 0%, DRD3 agonist 2 and GLP1R cytotox 9%.
`Cc1sc2nc(C3CC3)nc(SCC(=O)N3CCc4ccccc4C3)c2c1C` gave D3 antag 50, GLP1R inv ag inconclusive, ClpP mod -17%, DRD3 agonist 46*, GLP1R ag 1% and GLP1R cytotox -9%.
Cc1ccc(-c2cccc(C3CC=CC4C3C(=O)N(Cc3ccccc3)C4c3cc(C)ccc3F)c2)cc1 (configuration not stated) was read as D3 antag 0, GLP1R inv ag 4.5µM*, ClpP mod -2%, DRD3 agonist 10, GLP1R ag -4% and GLP1R cytotox -20%.
Screening O=C(O)C1CCN(c2ccc(S(=O)(=O)N3CCCCC3)cc2[N+](=O)[O-])CC1 returned D3 antag -12, GLP1R inv ag 1%, ClpP mod 1%, DRD3 agonist -4, GLP1R ag 6% and GLP1R cytotox 8%.
Screening CN(C)CCC1Sc2ccccc2Oc2ccccc21 (configuration not stated) returned D3 antag -64*, GLP1R inv ag inconclusive, ClpP mod -1%, DRD3 agonist 0, GLP1R ag 10% and GLP1R cytotox inconclusive.
CCOC(=O)c1cnn(-c2ccccc2)c1NC(=O)C(F)(F)C(F)(F)C(F)(F)F was read as D3 antag -68*, GLP1R inv ag -12%, ClpP mod -2%, DRD3 agonist -4, GLP1R ag -2% and GLP1R cytotox 9%.
CC(C)NC(=O)Cn1nnc(-c2ccccc2)c1COc1ccc2ccccc2c1 was read as D3 antag 0, GLP1R inv ag -27%, ClpP mod 0%, DRD3 agonist 4, GLP1R ag 26% and GLP1R cytotox 0%.
For COc1cccc(NC(=O)n2nc(N)cc2-c2ccc(Cl)cc2)c1 the results were D3 antag 18, GLP1R inv ag 10µM*, ClpP mod 1%, DRD3 agonist 1, GLP1R ag -2% and GLP1R cytotox inconclusive.
Screening Cc1ccc(CNn2cnnc2SCc2ccc(F)cc2)cc1 returned D3 antag 16, GLP1R inv ag -1%, ClpP mod 2%, DRD3 agonist 18, GLP1R ag 3% and GLP1R cytotox -9%.
CCc1nc2c(OCCC3CCCCC3)cccn2c1N(C)C(=O)C1CC1 was read as D3 antag -66*, GLP1R inv ag inconclusive, ClpP mod -1%, DRD3 agonist -20, GLP1R ag 5% and GLP1R cytotox -4%.
`Cc1cccnc1C(c1ccc(F)cc1)N(C)C(=O)C1CCN(CCOc2ccc(Cl)cc2Cl)CC1` (configuration not stated) gave D3 antag -74*, GLP1R inv ag inconclusive, ClpP mod 1%, DRD3 agonist -3, GLP1R ag -3% and GLP1R cytotox inconclusive.
Screening CCN1C(=O)c2ccccc2S(=O)(=O)c2ccc(C(=O)NCc3ccc(C)cc3)cc21 returned GLP1R inv ag inconclusive, ClpP mod -2%, DRD3 agonist 1, GLP1R ag -9% and GLP1R cytotox 0%.
